Holding throughout (settings): 25 µM; exposure: 24-48 hpf
Test [1] has as its system Danio rerio Tg(wt1b:EGFP) embryo, pronephros. Kind of test: glomerular separation, fold change vs DMSO control; higher = glomeruli further apart (abnormal). The procedure, abridged:
(§1)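 From 24 to 48 hpf, at 28.5°C, dechorionated Tg(wt1b:EGFP) zebrafish embryos sat in HEPES-buffered E3 with 0.003% PTU carrying 25 μM compound and 0.5% DMSO. Their pronephroi were imaged dorsally in 96-well plates filled with agarose, using 470 nm light and 10 z-slices. A Fiji macro measured distances and angles between 16 reference points that were set manually on maximum projections, and any value more than 2 SD from its feature mean was excluded. Features are expressed as fold change relative to the mean of DMSO-treated embryos imaged on the same day.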

Test [2] has the same test system. Kind of test: glomerular width (mean of left and right), fold change vs DMSO control; higher = wider glomerulus. The procedure, abridged:
as §1

For test [3] the test system is unchanged. Put plainly: fraction of imaged embryos annotated as normal kidney; higher = less nephrotoxic; extreme values may be limits of the assay. The procedure, abridged: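 Dechorionated Tg(wt1b:EGFP) zebrafish embryos were exposed in 12-well plates to 25 μM compound in 0.5% DMSO, 5 mM HEPES-buffered E3 with 0.003% PTU, from 24 to 48 hpf at 28.5°C. Tricaine-anaesthetised larvae were oriented dorsally in agarose-filled 96-well plates, and pronephroi were imaged by widefield fluorescence (470 nm, 10 z-slices). Each embryo was manually annotated from maximum projections. The read-out is the fraction of embryos per treatment assigned to the normal-kidney category.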

Test [4] has the same test system. Put plainly: pronephric angle neck segment to proximal convoluted tubule (mean of left and right), fold change vs DMSO control; higher = larger pronephric angle. The procedure, abridged:
as §1

Results on 26 compounds are retold here after the supplement of paper PMC7366291.

Structures can show the parent of a compound that is named as a salt. ± gives the standard deviation or the standard deviation of the averaged measurements.

As for `Cc1cccc(Nc2ccccc2C(=O)O)c1C` [Mefenamic acid], the glomerular separation in test [1] was found to be 5.08 ± 1.4. In test [2], this compound came in with a glomerular width of 0.617 ± 0.064. In addition, the “fraction of imaged embryos annotated as normal kidney” value (from here on “fraction of imaged embryos annotated”) in test [3] came out at 0. Besides, the “pronephric angle neck segment” value in test [4] was 1.63 ± 0.059.
With `COc1ccccc1OCC(O)COC(N)=O` (centres undefined) [Methocarbamol], the glomerular separation in test [1] stood at 1.02 ± 0.45. The compound also displayed a glomerular width in test [2] of 1.05 ± 0.03. Moreover, the “fraction of imaged embryos annotated” value in test [3] came to 0.833. The “pronephric angle neck segment” value in test [4] is 1 ± 0.013.
On the same counts, the results for `NC(=O)c1ncn([C@@H]2O[C@H](CO)[C@@H](O)[C@H]2O)n1` [Ribavirin] are 0.913 ± 0.3, 0.965 ± 0.025, 0.75 and 0.985 ± 0.017.
Taken in the same sequence, the figures for `Cc1oncc1C(=O)Nc1ccc(C(F)(F)F)cc1` [Leflunomide] were 2.27 ± 1, 1.19 ± 0.15, 0.167 and 1.23 ± 0.054.
On to `CC(=O)Oc1cc(C(C)C)c(OCCN(C)C)cc1C` [Moxisylyte hydrochoride], for which the glomerular separation in test [1] came to 0.853 ± 0.24. For the same compound, the glomerular width in test [2] was 1.03 ± 0.0053. The “fraction of imaged embryos annotated” value in test [3] is 0.917. Moreover, in test [4], the “pronephric angle neck segment” value was determined as 0.977 ± 0.068.
For the compound `COc1cc(-c2ccc(=O)[nH]n2)ccc1OC(F)F` [Zardaverine], in test [1], the glomerular separation came to 1.12 ± 0.48. The glomerular width in test [2] worked out at 0.9712 ± 0.0072. Moreover, the “fraction of imaged embryos annotated” value in test [3] is 0.583. The “pronephric angle neck segment” value in test [4] worked out at 0.994 ± 0.013.
As to `CC1(C)O[C@@H]2C[C@H]3[C@@H]4CCC5=CC(=O)CC[C@]5(C)[C@@]4(F)[C@@H](O)C[C@]3(C)[C@]2(C(=O)CCl)O1` [Halcinonide], in test [1], the glomerular separation was 2.01 ± 0.91. Also, the glomerular width in test [2] worked out at 1.18 ± 0.014. For the same compound, the “fraction of imaged embryos annotated” value in test [3] was found to be 0.333. Also, the “pronephric angle neck segment” value in test [4] is 1.14 ± 0.043.
Consider `CC[N+](CC)(CC)CCOc1cccc(OCC[N+](CC)(CC)CC)c1OCC[N+](CC)(CC)CC` [Gallamine triethiodide], for which the glomerular separation in test [1] is 1.13 ± 0.48. Moreover, in test [2], the glomerular width was determined as 1.03 ± 0.04. Moreover, in test [3], the “fraction of imaged embryos annotated” value came to 0.833. Also, the “pronephric angle neck segment” value in test [4] turned out to be 0.998 ± 0.034.
`NCc1ccccc1CC(=O)N[C@@H]1C(=O)N2C(C(=O)O)=C(CSc3nnnn3CC(=O)O)CS[C@H]12` [Ceforanide] showed a glomerular separation in test [1] of 1.15 ± 0.8. This compound also gave a glomerular width in test [2] of 0.949 ± 0.091. For the same compound, in test [3], the “fraction of imaged embryos annotated” value amounted to 0.833. In test [4], the “pronephric angle neck segment” value worked out at 1.08 ± 0.038.
In the case of `COc1ccc2c(c1)c(CC(=O)O)c(C)n2C(=O)c1ccc(Cl)cc1` [Indomethacin], in test [1], the glomerular separation came out at 3.64 ± 1.7. For the same compound, the glomerular width in test [2] was found to be 0.781 ± 0.045. The “fraction of imaged embryos annotated” value in test [3] worked out at 0. In addition, in test [4], the “pronephric angle neck segment” value came to 1.62 ± 0.03.
In turn, `NCCCCCC(=O)O` [Aminocaproic acid] showed a glomerular separation in test [1] of 0.833 ± 0.35. In test [2], this compound registered a glomerular width of 0.961 ± 0.022. For the same compound, in test [3], the “fraction of imaged embryos annotated” value amounted to 1. The “pronephric angle neck segment” value in test [4] was 1.02 ± 0.055.
In turn, `CCCN(CCC)CCc1cccc2c1CC(=O)N2` [Ropinirole hydrochloride] returned a glomerular separation in test [1] of 1.34 ± 0.63. The compound also showed a glomerular width in test [2] of 0.908 ± 0.044. Also, in test [3], the “fraction of imaged embryos annotated” value was found to be 0.75. The “pronephric angle neck segment” value in test [4] was 0.991 ± 0.037.
As for `CC(N)C12CC3CC(CC(C3)C1)C2` (centres undefined) [Rimantadine Hydrochloride], the glomerular separation in test [1] is 0.846 ± 0.35. In addition, in test [2], the glomerular width turned out to be 0.967 ± 0.064. The “fraction of imaged embryos annotated” value in test [3] stood at 0.917. Further, the “pronephric angle neck segment” value in test [4] worked out at 1.04 ± 0.04.
For `Cc1nnc(NS(=O)(=O)c2ccc(N)cc2)s1` [Sulfamethizole], the glomerular separation in test [1] stood at 0.838 ± 0.34. Further, the glomerular width in test [2] came to 1.06 ± 0.087. Also, the “fraction of imaged embryos annotated” value in test [3] stood at 0.667. Moreover, in test [4], the “pronephric angle neck segment” value amounted to 1.06 ± 0.028.
In the case of `CC[C@H](c1ccc(O)cc1)[C@@H](CC)c1ccc(O)cc1` [Hexestrol], in test [1], the glomerular separation came to 1.04 ± 0.38. Further, the glomerular width in test [2] stood at 0.94 ± 0.029. Also, the “fraction of imaged embryos annotated” value in test [3] is 0.25. In addition, the “pronephric angle neck segment” value in test [4] was 1.22 ± 0.08.
For the compound `Cn1ccnc1S` [Methimazole], the glomerular separation in test [1] was 1.23 ± 0.58. In addition, the glomerular width in test [2] was found to be 0.876 ± 0.045. Moreover, the “fraction of imaged embryos annotated” value in test [3] is 0.818. Also, in test [4], the “pronephric angle neck segment” value was 1.11 ± 0.064.
Consider `COc1cc(C(=O)NCc2ccc(OCCN(C)C)cc2)cc(OC)c1OC` [Trimethobenzamide hydrochloride], for which the glomerular separation in test [1] amounted to 1.09 ± 0.18. In test [2], this compound displayed a glomerular width of 1.05 ± 0.012. The “fraction of imaged embryos annotated” value in test [3] was determined as 0.833. For the same compound, in test [4], the “pronephric angle neck segment” value was found to be 0.9712 ± 0.0027.
In the case of `CNCCCC1c2ccccc2C=Cc2ccccc21` [Protriptyline hydrochloride], the glomerular separation in test [1] was 0.765 ± 0.31. In addition, the glomerular width in test [2] was found to be 1.07 ± 0.027. Also, in test [3], the “fraction of imaged embryos annotated” value was 0.75. The “pronephric angle neck segment” value in test [4] came to 0.973 ± 0.027.
On the same counts, the results for `CC1=C(/C=C/C(C)=C/C=C/C(C)=C/C(=O)O)C(C)(C)CCC1` [Retinoic acid] are 3.15 ± 1.8, 0.639 ± 0.044, 0 and 1.67 ± 0.033.
On the same counts, the results for `CC(C)(C(=O)c1cccnc1)c1cccnc1` [Metyrapone] are 0.85 ± 0.27, 0.961 ± 0.039, 0.9 and 1.03 ± 0.076.
On the same counts, the results for `CC(=O)O[C@@]12CO[C@@H]1C[C@H](O)[C@@]1(C)C(=O)[C@H](O)C3=C(C)[C@@H](OC(=O)[C@H](O)[C@@H](NC(=O)OC(C)(C)C)c4ccccc4)C[C@@](O)([C@@H](OC(=O)c4ccccc4)[C@H]21)C3(C)C` [Docetaxel] are 1.11 ± 0.48, 0.978 ± 0.051, 0.917 and 1.007 ± 0.0081.
The compound `O=c1[nH]c(=O)n([C@H]2C[C@H](O)[C@@H](CO)O2)cc1C(F)(F)F` [Trifluridine] returned a glomerular separation in test [1] of 0.965 ± 0.28. The glomerular width in test [2] turned out to be 0.9839 ± 0.0047. The “fraction of imaged embryos annotated” value in test [3] amounted to 0.917. Also, in test [4], the “pronephric angle neck segment” value stood at 0.99 ± 0.013.
`CCCOc1ccc2[nH]c(NC(=O)OC)nc2c1` [Oxibendazol] had a glomerular separation in test [1] of 5.39 ± 2.3. Also, in test [2], the glomerular width was found to be 0.505 ± 0.067. For the same compound, in test [3], the “fraction of imaged embryos annotated” value was determined as 0. The “pronephric angle neck segment” value in test [4] turned out to be 1.8 ± 0.035.
For the compound `C[C@]12C=CC(=O)C=C1CC[C@@H]1[C@@H]2[C@@H](O)C[C@@]2(C)[C@H]1CC[C@]2(O)C(=O)CO` [Prednisolone], in test [1], the glomerular separation was found to be 1.36 ± 0.94. Besides, in test [2], the glomerular width is 1.22 ± 0.043. The “fraction of imaged embryos annotated” value in test [3] was 0.75. Further, the “pronephric angle neck segment” value in test [4] came to 1.04 ± 0.02.
Regarding `COc1cc2c(cc1OC)C(=O)C(CC1CCN(Cc3ccccc3)CC1)C2` (centres undefined) [Donepezil hydrochloride], the glomerular separation in test [1] was found to be 0.812 ± 0.32. Besides, the glomerular width in test [2] was determined as 1.13 ± 0.082. Further, the “fraction of imaged embryos annotated” value in test [3] came to 0.833. In addition, in test [4], the “pronephric angle neck segment” value amounted to 0.9843 ± 0.0083.
On to `CC#C[C@]1(O)CC[C@H]2[C@@H]3CCC4=CC(=O)CCC4=C3[C@@H](c3ccc(N(C)C)cc3)C[C@@]21C` [Mifepristone], for which the glomerular separation in test [1] amounted to 0.949 ± 0.33. In test [2], the glomerular width came to 1.15 ± 0.027. Moreover, the “fraction of imaged embryos annotated” value in test [3] turned out to be 0.75. Also, the “pronephric angle neck segment” value in test [4] was found to be 1.0508 ± 0.001.
